Values joined by “and” are separate entries in the source; they are usually repeats but may differ in a detail not shown here. Equal values may be shown once. ± gives the standard deviation of the averaged measurements. Whole data set: some 1,600 compounds, median “normalized growth (OD600, IQM-normalized) in LPM” near 1, cut for the lowest 2% near 0.014. Shown is part of a subset that was picked to be rich in the lowest values.
Tested on: Salmonella enterica serovar Typhimurium SL1344
Assay: normalized growth (OD600, IQM-normalized) in LPM (fraction of plate interquartile mean); higher = more bacterial growth (less inhibition)
Conditions: LPM pH 5.8; 10 µM; 16 h

SMILES | normalized growth
COC(=O)/C=C/C(=O)OC | 1.42 ± 0.16
CCN(CC)CCOc1ccc2c(c1)C(=O)c1cc(OCCN(CC)CC)ccc1-2 | 1.02 ± 0.083
CO[C@H]1C[C@H](O[C@H]2[C@H](C)O[C@@H](O[C@@H]3/C(C)=C/C[C@@H]4C[C@@H](C[C@]5(C=C[C@H](C)[C@@H](C6CCCCC6)O5)O4)OC(=O)[C@@H]4C=C(C)[C@@H](O)[C@H]5OC/C(=C\C=C\[C@@H]3C)[C@]54O)C[C@@H]2OC)O[C@@H](C)[C@@H]1O | 0.776 ± 0.03
C=CCCCCCCCCC(=O)[O-].C=CCCCCCCCCC(=O)[O-].[Zn+2] | 1.15 ± 0.041
Cc1cc2nc3c(=O)[nH]c(=O)nc-3n(CC(O)C(O)C(O)COP(=O)(O)O)c2cc1C (stereo unspecified) | 0.822 ± 0.056
CC(=O)OC/C=C(C)/C=C/C=C(C)/C=C/C1=C(C)CCCC1(C)C | 0.905 ± 0.06
CN1CCCN=C1COC(=O)C(O)(c1ccccc1)C1CCCCC1 (stereo unspecified) | 1.23 ± 0.026
CCn1cc(C(=O)O)c(=O)c2cc(F)c(N3CCNCC3)cc21 | 0.0247 ± 0.0053
CCNC(=O)/C=C/c1cccc(Br)c1 | 1.08 ± 0.035
N#Cc1ccc2c(c1)N(CCCN1CCC(O)CC1)c1ccccc1S2 | 1.09 ± 0.035
CN1CC(=O)N2[C@H](c3ccc4c(c3)OCO4)c3[nH]c4ccccc4c3C[C@@H]2C1=O | 1.19 ± 0.024
Nc1ncnc(Nc2ccc(Cl)cc2)n1 | 0.999 ± 0.071
C[C@]12CC[C@@H]3c4ccc(OC(=O)c5ccccc5)cc4CC[C@H]3[C@@H]1CC[C@@H]2O | 0.779 ± 0.061
C[C@H]1COc2c(N3CCN(C)CC3)c(F)cc3c(=O)c(C(=O)O)cn1c23 | 0.00833 ± 0.00037
CC(=O)Nc1cccc(O)c1 | 1.02 ± 0.014
CCCCCCCCCCCCCCCC(=O)OC[C@@H](NC(=O)C(Cl)Cl)[C@H](O)c1ccc([N+](=O)[O-])cc1 | 1.04 ± 0.082
O=C(O)C1=C(CSc2nnnn2CS(=O)(=O)O)CS[C@@H]2[C@H](NC(=O)[C@H](O)c3ccccc3)C(=O)N12 | 1.01 ± 0.024
O=C(O)CN(CCN(CC(=O)O)CC(=O)O)CC(=O)O.[Na+].[Na+].[Na+] | 0.0403 ± 0.013
C#C[C@]1(O)CC[C@H]2[C@@H]3[C@H](C)CC4=C(CCC(=O)C4)[C@H]3CC[C@@]21C | 0.987 ± 0.048
CN1CCN(c2cc3c(cc2F)c(=O)c(C(=O)O)cn3-c2ccc(F)cc2)CC1 | 0.0108 ± 0.00018
O=c1[nH]c(=O)n([C@H]2C[C@H](O)[C@@H](CO)O2)cc1I | 1.05 ± 0.026
OC[C@H]1O[C@H](O[C@H]2[C@H](O)[C@@H](O)C(O)O[C@@H]2CO)[C@H](O)[C@@H](O)[C@@H]1O (stereo partly specified) | 1.06 ± 0.12

SMILES | normalized growth
CCCCC(CC)COC(=O)C(C#N)=C(c1ccccc1)c1ccccc1 (stereo unspecified) | 0.82 ± 0.0086
CCOC(=O)CCC(=O)O[C@H]1[C@H](O[C@@H]2[C@@H](C)[C@H](O[C@H]3C[C@@](C)(OC)[C@@H](O)[C@H](C)O3)[C@@H](C)C(=O)O[C@H](CC)[C@@](C)(O)[C@H](O)[C@@H](C)C(=O)[C@H](C)C[C@@]2(C)O)O[C@H](C)C[C@@H]1N(C)C | 1.14 ± 0.045
CO[C@H]1/C=C/O[C@@]2(C)Oc3c(C)c(O)c4c(O)c(c5c(nc6cc(C)ccn65)c4c3C2=O)NC(=O)/C(C)=C\C=C\[C@H](C)[C@H](O)[C@@H](C)[C@@H](O)[C@@H](C)[C@H](OC(C)=O)[C@@H]1C | 0.0104 ± 0.00017
O=C(O)C[C@H](O)C[C@H](O)/C=C/c1c(C2CC2)nc2ccccc2c1-c1ccc(F)cc1 | 1.19 ± 0.13
N[C@@H](Cc1ccc(O)cc1)C(=O)O | 0.979 ± 0.02
CN(C)[C@@H]1C(O)=C(C(N)=O)C(=O)[C@@]2(O)C(O)=C3C(=O)c4c(O)cccc4[C@@](C)(O)[C@H]3[C@H](O)[C@@H]12 | 0.0138 ± 0.00025
C=C(C)[C@H]1CC=C(C)CC1 | 0.978 ± 0.024
N=C(N)NCC1COC2(CCCCC2)O1 (stereo unspecified) | 0.863 ± 0.015
Cc1c(NC(C)C)c(=O)n(-c2ccccc2)n1C | 0.981 ± 0.15
CCCCCNC(=N)N/N=C/c1c[nH]c2ccc(OC)cc12 | 1.09 ± 0.12
Nc1nc(Cl)nc2c1ncn2[C@@H]1O[C@H](CO)[C@@H](O)[C@@H]1F | 1.11 ± 0.025
Cc1ccc(Nc2c(F)cccc2Cl)c(CC(=O)O)c1 | 1.11 ± 0.053
O=C(O)P(=O)(O)O | 0.953 ± 0.027
COC(=O)Nc1nc2cc(Sc3ccccc3)ccc2[nH]1 | 0.987 ± 0.024
CCCCC(=O)N(Cc1ccc(-c2ccccc2-c2nnn[nH]2)cc1)[C@H](C(=O)O)C(C)C | 0.845 ± 0.034
CCC(=O)OCC(=O)[C@@]1(OC(=O)CC)[C@@H](C)C[C@H]2[C@@H]3CCC4=CC(=O)C=C[C@]4(C)[C@@]3(F)[C@@H](O)C[C@@]21C | 1.06 ± 0.047
O=C(O)C(=O)O.[NH-][C@@H]1CCCC[C@H]1[NH-].[Pt+2] | 0.742 ± 0.017
CCCCCCOc1ccccc1C(N)=O | 1.01 ± 0.048
C1CCN2C[C@@H]3C[C@@H](CN4CCCC[C@@H]34)[C@H]2C1 | 1.13 ± 0.04
CC(C)(O)c1ccccc1CC[C@@H](SCC1(CC(=O)O)CC1)c1cccc(/C=C/c2ccc3ccc(Cl)cc3n2)c1 | 1 ± 0.023
CN(C/C=C/c1ccccc1)Cc1cccc2ccccc12 | 0.885 ± 0.019
C[C@]12CCC(=O)C=C1[C@@H]1C[C@@H]1[C@H]1[C@@H]3[C@@H]4C[C@@H]4[C@@]4(CCC(=O)O4)[C@@]3(C)CC[C@@H]12 | 1.07 ± 0.069

SMILES | normalized growth
CC1(C)[C@@H](O)CC[C@]2(C)[C@H]3C(=O)C=C4[C@@H]5C[C@@](C)(C(=O)O)CC[C@]5(C)CC[C@@]4(C)[C@]3(C)CC[C@@H]12 | 0.906 ± 0.073
CCOC(=O)OC(C)OC1=C(C(=O)Nc2ccccn2)N(C)S(=O)(=O)c2ccccc21 (stereo unspecified) | 1.04 ± 0.05
CO/N=C(\C(=O)N[C@@H]1C(=O)N2C(C(=O)O)=C(COC(C)=O)CS[C@H]12)c1csc(N)n1 | 0.0479 ± 0.0089
C=CC1=C(C(=O)O)N2C(=O)[C@@H](NC(=O)/C(=N\O)c3csc(N)n3)[C@H]2SC1 | 0.0112 ± 0.00049
CCOC(=O)COc1ccc2c(=O)cc(-c3ccccc3)oc2c1 | 1.01 ± 0.035
CC(=O)NC(Cc1ccccc1)C(=O)O (stereo unspecified) | 0.957 ± 0.064
CC(=O)[C@H]1CC[C@H]2[C@@H]3CC=C4C[C@@H](OC(=O)CCC(=O)O)CC[C@]4(C)[C@H]3CC[C@]12C | 1.02 ± 0.027
Nc1ccn([C@@H]2O[C@H](CO)[C@@H](O)[C@@H]2O)c(=O)n1 | 1.01 ± 0.067
CCC(=O)c1c(O)cc(O)cc1O | 1.09 ± 0.016
CCC[C@@H]1C[C@@H](C(=O)N[C@@H]([C@H]2O[C@H](SC)[C@H](O)[C@@H](O)[C@H]2O)[C@@H](C)O)N(C)C1 | 1.096 ± 0.0085
CC(C)[C@H](NC(=O)[C@H](CC(=O)O)NC(=O)[C@H](CCCCN)NC(=O)[C@@H](N)CCCN=C(N)N)C(=O)N[C@@H](Cc1ccc(O)cc1)C(=O)O | 0.991 ± 0.011
OC[C@@H](O)[C@@H](O)CO | 0.975 ± 0.05
CCN(CC)C(=O)c1cccnc1 | 1.14 ± 0.095
Cc1c(Nc2ncccc2C(=O)O)cccc1C(F)(F)F | 1.04 ± 0.041
CCN(CC)CCOc1ccc(C(=C(Cl)c2ccccc2)c2ccccc2)cc1 | 1.07 ± 0.023
CO[C@@]1(NC(=O)CSCC#N)C(=O)N2C(C(=O)O)=C(CSc3nnnn3C)CS[C@@H]21 | 0.957 ± 0.052
O=C(N[C@H](CO)[C@H](O)c1ccc([N+](=O)[O-])cc1)C(Cl)Cl | 0.0146 ± 0.00075
CCN(CC)C(=O)/C(C#N)=C/c1cc(O)c(O)c([N+](=O)[O-])c1 | 0.924 ± 0.023
CN(Cc1cnc2nc(N)nc(N)c2n1)c1ccc(C(=O)NC(CCC(=O)O)C(=O)O)cc1 (racemic) | 0.665 ± 0.054
C[C@H]1O[C@@H](n2cc(F)c(=O)[nH]c2=O)[C@H](O)[C@@H]1O | 0.412 ± 0.11
C[C@H]1c2cccc(O)c2C(=O)C2=C(O)[C@]3(O)C(=O)C(C(N)=O)=C(O)[C@@H](N(C)C)[C@@H]3[C@@H](O)[C@@H]21 | 0.0125 ± 0.00056
O=C(O)CCC(=O)OC[C@@H](NC(=O)C(Cl)Cl)[C@H](O)c1ccc([N+](=O)[O-])cc1 | 0.014 ± 0.00072

SMILES | normalized growth
CC(=O)N(c1onc(C)c1C)S(=O)(=O)c1ccc(N)cc1 | 1.08 ± 0.046
O=C1c2cccc(O)c2C(=O)c2c(O)cccc21 | 0.827 ± 0.05
O=C1c2c(O)cccc2C([C@@H]2O[C@H](CO)[C@@H](O)[C@H](O)[C@H]2O)c2cc(CO)cc(O)c21 (stereo partly specified) | 1 ± 0.043
C=COCC(F)(F)F | 0.991 ± 0.044
C=C1c2c(Cl)ccc(O)c2C(=O)C2=C(O)[C@]3(O)C(=O)C(C(N)=O)=C(O)[C@@H](N(C)C)[C@@H]3[C@@H](O)[C@H]12.O=C(O)c1cc(S(=O)(=O)O)ccc1O | 0.0199 ± 0.00036
CO[C@@]1(NC(=O)C2SC(=C(C(N)=O)C(=O)O)S2)C(=O)N2C(C(=O)O)=C(CSc3nnnn3C)CS[C@@H]21 (stereo partly specified) | 0.00904 ± 0.00015
CN(C)c1ccc(O)c2c1C[C@H]1C[C@H]3[C@H](N(C)C)C(O)=C(C(N)=O)C(=O)[C@@]3(O)C(O)=C1C2=O | 0.0111 ± 0.00049
CC(O)(CC(=O)O)CC(=O)O | 0.921 ± 0.018
CO[C@H]1/C=C/O[C@@]2(C)Oc3c(C)c(O)c4c(O)c(c(/C=N/N5CCN(C)CC5)c(O)c4c3C2=O)NC(=O)/C(C)=C\C=C\[C@H](C)[C@H](O)[C@@H](C)[C@@H](O)[C@@H](C)[C@H](OC(C)=O)[C@@H]1C | 0.0102 ± 0.00021
OC[C@H]1O[C@@H](O[C@H]2[C@H](O)[C@@H](O)C(O)O[C@@H]2CO)[C@H](O)[C@@H](O)[C@H]1O (stereo partly specified) | 1.14 ± 0.057
OC[C@@H](O)[C@@H](O[C@@H]1O[C@H](CO)[C@H](O)[C@H](O)[C@H]1O)[C@H](O)[C@@H](O)CO | 0.98 and 0.904
CC(=O)OCC[N+](C)(C)C | 1.05 ± 0.023
CN(C)c1cc(NC(=O)CNC(C)(C)C)c(O)c2c1C[C@H]1C[C@H]3[C@H](N(C)C)C(O)=C(C(N)=O)C(=O)[C@@]3(O)C(O)=C1C2=O | 0.962 ± 0.053
CC1CCc2c(N3CCC(O)CC3)c(F)cc3c(=O)c(C(=O)O)cn1c23 (stereo unspecified) | 0.0179 ± 0.013
COc1ccc2cc(C(C)C(=O)O)ccc2c1 (stereo unspecified) | 1.07 ± 0.032
O=C(OC[C@H]1O[C@@H](OC(=O)c2cc(O)c(O)c(OC(=O)c3cc(O)c(O)c(O)c3)c2)[C@H](OC(=O)c2cc(O)c(O)c(OC(=O)c3cc(O)c(O)c(O)c3)c2)[C@@H](OC(=O)c2cc(O)c(O)c(OC(=O)c3cc(O)c(O)c(O)c3)c2)[C@@H]1OC(=O)c1cc(O)c(O)c(OC(=O)c2cc(O)c(O)c(O)c2)c1)c1cc(O)c(O)c(OC(=O)c2cc(O)c(O)c(O)c2)c1 | 1.08 ± 0.013
CC(=O)NCCCS(=O)(=O)O | 0.949 ± 0.11
CNC(=C[N+](=O)[O-])NCCSCc1csc(CN(C)C)n1 | 1.15 ± 0.28
CCn1cc(C(=O)O)c(=O)c2cc(F)c(N3CCN(C)CC3)cc21 | 0.0116 ± 0.00051
CCCCCCCCCC(=O)N[C@@H](Cc1c[nH]c2ccccc12)C(=O)N[C@@H](CC(N)=O)C(=O)N[C@@H](CC(=O)O)C(=O)N[C@@H]1C(=O)NCC(=O)N[C@@H](CCCN)C(=O)N[C@@H](CC(=O)O)C(=O)N[C@H](C)C(=O)N[C@@H](CC(=O)O)C(=O)NCC(=O)N[C@H](CO)C(=O)N[C@@H]([C@H](C)CC(=O)O)C(=O)N[C@@H](CC(=O)c2ccccc2N)C(=O)O[C@@H]1C [DAPTOMYCIN (5 millimolar/DMSO)] | 1.02 ± 0.057

Source: the supplement of paper PMC6331611
